# According to PubChem BioAssay (NCI):
# About 83,000 compounds went through this panel and 20% of them were active in at least one assay; those are over-represented in the sample as a whole.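 Treatment: one concentration, 48 hours, 96-well format. Scoring: percent growth, with anything below 10 considered active.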 A number with no mark means an inactive call. Active and inactive are the calls of the source.
# Key:
# Assay in all cases: NCI-60 one-dose screen, 48 h (100 = growth as untreated, 0 = no growth, -100 = all killed)
# Conditions in all cases: 10 µM unless noted
# HCT-15 colon = tested on: HCT-15 colon
# HT29 colon = tested on: HT29 colon
# SNB-75 CNS = tested on: SNB-75 CNS
# SNB-19 CNS = tested on: SNB-19 CNS
# U251 CNS = tested on: U251 CNS
# PC-3 prostate = tested on: PC-3 prostate
# SK-MEL-5 melanoma = tested on: SK-MEL-5 melanoma
# UACC-62 melanoma = tested on: UACC-62 melanoma
# LOX IMVI melanoma = tested on: LOX IMVI melanoma
# SK-MEL-28 melanoma = tested on: SK-MEL-28 melanoma
# SK-MEL-2 melanoma = tested on: SK-MEL-2 melanoma
# EKVX NSCLC = tested on: EKVX NSCLC
# SN12C renal = tested on: SN12C renal
# UO-31 renal = tested on: UO-31 renal
# TK-10 renal = tested on: TK-10 renal
# ACHN renal = tested on: ACHN renal
# CAKI-1 renal = tested on: CAKI-1 renal
# CCRF-CEM leukemia = tested on: CCRF-CEM leukemia
# MOLT-4 leukemia = tested on: MOLT-4 leukemia
SMILES,growth (HCT-15 colon),growth (HT29 colon),growth (SNB-75 CNS),growth (SNB-19 CNS),growth (U251 CNS),growth (PC-3 prostate),growth (SK-MEL-5 melanoma),growth (UACC-62 melanoma),growth (LOX IMVI melanoma),growth (SK-MEL-28 melanoma),growth (SK-MEL-2 melanoma),growth (EKVX NSCLC),growth (SN12C renal),growth (UO-31 renal),growth (TK-10 renal),growth (ACHN renal),growth (CAKI-1 renal),growth (CCRF-CEM leukemia),growth (MOLT-4 leukemia)
O=S(=O)(NCCNc1nccc(-c2c(-c3cccc(O)c3)nc3occn23)n1)c1cccc(F)c1,95.5%,51.2%,80.6%,102%,98.3%,86.8%,46.4%,14%,64.8%,50.1%,61.1%,97.1%,76.6%,92.7%,136%,78%,71.6%,91.7%,93%
COc1ccccc1NC(=O)C1CC(c2ccc(F)cc2)=NO1 (stereo not given),99.2%,103%,87.9%,96.8%,96.3%,104%,95.3%,96%,95.5%,107%,103%,89.8%,96.3%,82.9%,105%,107%,95.3%,104%,103%
Cc1ccc(NC(C(=O)c2ccccc2)c2ccccc2)cc1 (stereo not given),86.4%,46.9%,66.3%,47.9%,29.7%,37.6%,22.1%,39.1%,50.5%,52.8%,36.1%,20.5%,50.1%,78.9%,74.6%,85%,66.7%,65.2%,74.6%
COc1cc2nc(-c3ccc(Cl)cc3)cc(OCCCN3CCCC3)c2cc1OC,20.4%,23.8%,8.25% (active),67.9%,54.4%,41.9%,-8.4% (active),-66.1% (active),-32.7% (active),63.7%,71.1%,65.8%,37.9%,42.3%,101%,35.5%,3.85% (active),44.6%,40.4%
Cc1cc(C)c(S(=O)(=O)Oc2ccccc2[N+](=O)[O-])c(C)c1,15.8%,3.94% (active),-18.4% (active),33.1%,29.7%,20.7%,6.18% (active),24.5%,43.4%,50.6%,7.67% (active),48.2%,35.6%,22.8%,33.9%,37.4%,24%,20.6%,34.6%
CC(=O)N1N=C(c2ccc(-n3ccc(C(F)(F)F)n3)c(F)c2)CC1c1ccc[nH]1 (stereo not given),98.8%,102%,103%,100%,99.3%,96.7%,97.7%,90.7%,98.1%,105%,94%,102%,102%,92.7%,108%,109%,95.4%,93.7%,85.6%
O=C(c1nc2ccccc2[nH]1)C1C(c2ccc(Br)cc2)C2CC3CCCC[C@H]3N2[C@@]12C(=O)Nc1cc(Cl)ccc12 (stereo not given in full),23.7%,27.9%,49.1%,49.8%,43.9%,28.4%,51%,58%,30%,62.4%,73.3%,37%,39.7%,20.6%,40.7%,29.9%,17.7%,32%,6.93% (active)
CC(=O)Nc1cccc(-c2ccc3c(c2)NC(=O)/C3=C\c2ccc[nH]2)c1,27.2%,25.6%,53.3%,69.1%,45.6%,63.8%,61.1%,48.5%,35.9%,68.3%,54.7%,35%,56.6%,25.9%,43.2%,33.8%,33%,27%,29.4%
O=C(N/N=C/c1cc2ccccc2n2nnnc12)Nc1ccccc1,98.3%,97.2%,103%,97.1%,104%,101%,101%,100%,108%,113%,105%,98%,100%,94.1%,101%,108%,94.5%,103%,101%
O=S(=O)(NCCNc1nccc(-c2c(-c3cccc(F)c3)nc3sccn23)n1)c1ccc(Br)cc1,29.2%,28.2%,75.3%,59.3%,53.4%,51%,31.5%,35.8%,38.5%,69.1%,71.7%,59.5%,42.9%,21.2%,68.8%,30.2%,35.1%,51%,35.7%
O=C(Nc1ccccc1)Nc1ccc2cc3ccc(NC(=O)Nc4ccccc4)cc3nc2c1,93.9%,4.81% (active),-0.331% (active),-27.5% (active),-39.3% (active),51.5%,83%,18.7%,-52.8% (active),-13.4% (active),55.5%,86.6%,-26.5% (active),89.9%,114%,92%,80.3%,0.957% (active),-27.6% (active)
N#CC1=C(/N=C/c2ccccc2)Oc2c(ccc3ccccc23)C1c1ccc([N+](=O)[O-])cc1 (stereo not given),91.4%,102%,60.4%,94.9%,97.4%,78.7%,86.9%,87.2%,90.4%,118%,90.8%,70.7%,93.5%,59.5%,166%,87.9%,70.1%,94.5%,94.4%
COc1cc2c(c(O)c1Br)C(=O)c1c(O)cc(C[C@H](C)O)cc1[C@H]2[C@H]1c2cc(C[C@H](C)O)cc(O)c2C(=O)c2c1cc(OC)c(Br)c2O,8.27% (active),11%,-6.83% (active),18.1%,10.3%,16.2%,-74.1% (active),4.54% (active),4.77% (active),31.8%,-38.2% (active),9.77% (active),9.01% (active),-29% (active),37%,-46.1% (active),4.31% (active),10.1%,-0.594% (active)
Cn1ccnc1C(=O)/C=C/c1ccc(CC(=O)Nc2ccc(F)cc2)cc1,14.1%,-26% (active),-7.25% (active),19%,9.49% (active),36.1%,34%,54.3%,15.2%,85.9%,102%,57.9%,23.9%,37.2%,71.9%,69.3%,38.1%,6.85% (active),20.6%
N/C(=N\C(N)=N\c1nc2ccccc2s1)c1cnccn1,11.6%,24.1%,35.8%,37.4%,35.1%,31.1%,-48.5% (active),-20.8% (active),15.1%,21.6%,3% (active),48%,36.7%,-12.9% (active),37.9%,26.2%,15.5%,14.6%,8.63% (active)
